This note sets out measurements from PubChem BioAssay (NCATS).

A number with no mark means an inactive call. Inconclusive results are not listed. Active and inactive are the calls of the source. Unless noted, calls come from the whole dose curve; as a rule, active = well fitted curve in the direction sought with a large enough effect; inconclusive = small, poorly fitted or top-dose-only effect, or another doubt; inactive = no such curve, though single readings can be large; an effect the other way counts as inactive or inconclusive.

For experiment [1], the target named is Tumor susceptibility gene 101 protein (Homo sapiens) (UniProt Q99816). Nature of the experiment: qHTS Assay for Iinhibitors of HIV-1 Budding by Blocking the Interaction of PTAP/TSG101: Hit Validation (AID 651600). Note: potency is the fitted concentration of half-maximal effect; nearly all actives have a fitted effect of over 70% in size. In a few lines: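 Compounds are added to the Tsg101 binding domain (10 uM final) in pH 7.5 HEPES buffer. FITC-PTAP peptide follows at 50 nM final. After 20 min at r.t., polarized FITC emission is measured.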
Tumor susceptibility gene 101 protein (Homo sapiens), sequence (Q99816 whole entry, looked up, the tested form may be a part): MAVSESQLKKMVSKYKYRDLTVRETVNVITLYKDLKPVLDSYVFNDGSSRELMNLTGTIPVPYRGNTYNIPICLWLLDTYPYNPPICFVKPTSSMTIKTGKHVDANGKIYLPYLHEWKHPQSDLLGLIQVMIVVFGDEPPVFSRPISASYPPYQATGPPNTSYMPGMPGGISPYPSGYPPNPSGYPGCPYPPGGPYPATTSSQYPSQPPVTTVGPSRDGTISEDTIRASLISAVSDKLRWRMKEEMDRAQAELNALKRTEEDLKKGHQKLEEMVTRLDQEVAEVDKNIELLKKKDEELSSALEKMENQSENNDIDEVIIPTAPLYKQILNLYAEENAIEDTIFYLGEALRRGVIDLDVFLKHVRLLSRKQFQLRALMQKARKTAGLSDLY
For orientation: In qHTS, concentration-response curves come from the screen itself.

In experiment [2] the target is Rap guanine nucleotide exchange factor 3 (Homo sapiens) (UniProt O95398). Nature of the experiment: Confirmatory qHTS for antagonist of cAMP-regulated guanine nucleotide exchange factor 3 (EPAC1) (AID 1645880). Note: nearly all actives have a fitted effect of over 55% in size. Note: potency is the fitted concentration of half-maximal effect. The settings on record: EPAC1 Rap1B-BODIPY-GDP exchange, fluorescence; activity, negative = inhibition: at 115 µM (top of the series). In a few lines: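 Nucleotide exchange uses 100 nM EPAC1, 250 nM RAP1B-BODIPY-GDP and 50 uM GDP, with compounds in a concentration-titration series. After 5 min at room temperature, fluorescence (480 nm ex/540 nm em) is read every 5 min for 30 min. Data are normalized to control ATA and DMSO.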
Rap guanine nucleotide exchange factor 3 (Homo sapiens), sequence (O95398 whole entry, looked up): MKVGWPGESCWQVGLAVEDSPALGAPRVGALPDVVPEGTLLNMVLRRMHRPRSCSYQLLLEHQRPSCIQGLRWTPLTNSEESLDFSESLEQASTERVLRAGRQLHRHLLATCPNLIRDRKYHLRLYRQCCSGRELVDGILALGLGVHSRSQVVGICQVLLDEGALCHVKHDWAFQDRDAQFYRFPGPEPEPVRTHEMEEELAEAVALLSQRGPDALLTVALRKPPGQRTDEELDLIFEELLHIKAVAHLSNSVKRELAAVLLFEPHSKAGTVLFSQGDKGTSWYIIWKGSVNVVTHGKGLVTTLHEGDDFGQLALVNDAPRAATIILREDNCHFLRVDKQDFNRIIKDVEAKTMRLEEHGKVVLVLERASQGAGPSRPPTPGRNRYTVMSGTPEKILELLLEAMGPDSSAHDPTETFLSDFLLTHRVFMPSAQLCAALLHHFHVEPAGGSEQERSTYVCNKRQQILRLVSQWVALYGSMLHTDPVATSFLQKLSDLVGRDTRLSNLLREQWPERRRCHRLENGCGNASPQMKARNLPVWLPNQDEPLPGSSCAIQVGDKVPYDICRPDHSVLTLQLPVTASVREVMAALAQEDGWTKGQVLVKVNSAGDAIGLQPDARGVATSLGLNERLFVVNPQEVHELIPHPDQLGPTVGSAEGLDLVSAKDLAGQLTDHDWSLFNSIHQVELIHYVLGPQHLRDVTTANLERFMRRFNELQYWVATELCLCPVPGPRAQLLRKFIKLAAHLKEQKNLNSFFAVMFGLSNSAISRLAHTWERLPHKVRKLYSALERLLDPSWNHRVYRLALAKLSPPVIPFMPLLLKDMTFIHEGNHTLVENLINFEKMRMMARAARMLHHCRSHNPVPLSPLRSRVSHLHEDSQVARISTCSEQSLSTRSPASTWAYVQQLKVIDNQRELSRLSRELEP

Experiment [3] shares this target. In words: Confirmatory qHTS for agonist of cAMP-regulated guanine nucleotide exchange factor 3 (EPAC1) (AID 1645881). Note: nearly all actives have a fitted effect of over 75% in size. Note: potency is the fitted concentration of half-maximal effect.
The target in experiment [4] is Rap guanine nucleotide exchange factor 4 (Homo sapiens) (UniProt Q8WZA2). Nature of the experiment: Confirmatory qHTS for agonist of cAMP-regulated guanine nucleotide exchange factor 4 (EPAC2) (AID 1645884).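 Note: nucleotide exchange releases bodipy-GDP from Rap1 and this lowers its fluorescence; nearly all actives have a fitted effect of over 65% in size.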 Note: potency is the fitted concentration of half-maximal effect.
Rap guanine nucleotide exchange factor 4 (Homo sapiens), sequence (Q8WZA2 whole entry, looked up): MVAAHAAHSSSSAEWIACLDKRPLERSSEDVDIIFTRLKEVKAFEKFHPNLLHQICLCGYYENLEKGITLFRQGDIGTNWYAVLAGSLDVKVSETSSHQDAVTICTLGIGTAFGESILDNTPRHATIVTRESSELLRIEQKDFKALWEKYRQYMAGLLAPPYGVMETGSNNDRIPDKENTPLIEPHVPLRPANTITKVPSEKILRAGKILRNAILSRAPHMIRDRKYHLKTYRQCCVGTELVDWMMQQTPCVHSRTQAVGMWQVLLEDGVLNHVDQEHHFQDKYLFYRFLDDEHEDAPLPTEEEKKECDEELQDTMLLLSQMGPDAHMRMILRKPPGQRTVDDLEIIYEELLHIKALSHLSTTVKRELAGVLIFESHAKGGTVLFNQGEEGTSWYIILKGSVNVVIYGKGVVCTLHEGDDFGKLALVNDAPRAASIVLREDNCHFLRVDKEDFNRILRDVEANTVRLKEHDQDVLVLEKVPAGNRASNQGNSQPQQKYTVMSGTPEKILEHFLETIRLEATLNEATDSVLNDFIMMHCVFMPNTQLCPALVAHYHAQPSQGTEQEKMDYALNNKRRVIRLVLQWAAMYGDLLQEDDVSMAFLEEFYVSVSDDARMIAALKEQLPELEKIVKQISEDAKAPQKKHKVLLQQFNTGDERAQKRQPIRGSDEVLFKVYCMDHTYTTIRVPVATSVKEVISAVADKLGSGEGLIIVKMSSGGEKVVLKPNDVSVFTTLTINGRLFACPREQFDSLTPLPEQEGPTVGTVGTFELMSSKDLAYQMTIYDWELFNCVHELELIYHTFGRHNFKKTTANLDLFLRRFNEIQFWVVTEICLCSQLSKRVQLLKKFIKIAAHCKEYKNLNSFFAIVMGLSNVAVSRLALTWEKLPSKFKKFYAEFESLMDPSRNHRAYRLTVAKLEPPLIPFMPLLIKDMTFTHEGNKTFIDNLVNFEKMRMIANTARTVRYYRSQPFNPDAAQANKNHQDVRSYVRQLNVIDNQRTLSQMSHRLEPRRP
The target of experiment [5] is Rap guanine nucleotide exchange factor 3 (Homo sapiens) (UniProt O95398). Nature of the experiment: Counterscreen qHTS for antagonist of cAMP-regulated guanine nucleotide exchange factor 3 (EPAC1) (AID 1645888).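 Note: fluorescence loss as bound BODIPY-GDP is released from Rap1B.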 In a few lines:
(§1)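 Measured: fluorescence of BODIPY-GDP bound to Rap1B, which falls as exchange proceeds. Conditions include 50 uM competing GDP, 5 and 30 min reads, and a later cAMP challenge for antagonist detection.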
For orientation: Counterscreens check selectivity or assay interference.

For experiment [6] the target is unchanged. In words: Counterscreen qHTS for agonist of cAMP-regulated guanine nucleotide exchange factor 3 (EPAC1) (AID 1645889). Note: nearly all actives have a fitted effect of over 40% in size. Note: potency is the fitted concentration of half-maximal effect. In a few lines:
as §1

A short description of experiment [7]: qHTS for Inhibitors of Ubiquitin-specific Protease USP2a Using CHOP2 as the Reporter: K633 Counterscreen (AID 652168). In a few lines:
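Cell-free interference counterscreen without USP2a: compounds pinned into enzyme-free buffer (20 mM Tris pH 8, 2 mM beta-mercaptoethanol, 0.05% Chaps), then DiUb K48-4IQF substrate added (100 nM stock); fluorescence read kinetically, Ex 525/Em 598.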

Experiment [8] can be described thus: qHTS for Inhibitors of Ubiquitin-specific Protease USP2a Using CHOP2 as the Reporter: Cytotox Assay (AID 652170). Note: nearly all actives have a fitted effect of over 70% in size. In a few lines:
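HCT116 human colon cancer cells, 600 per well in DMEM with 10% FBS, exposed to compounds for 72 hr at 37 deg C. ATP measured by CellTiter-Glo luminescence, normalized to DMSO cells and no-cell background.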

Experiment [9] has as its target Ubiquitin carboxyl-terminal hydrolase 2 (Homo sapiens) (UniProt O75604). Nature of the experiment: qHTS for Inhibitors of Ubiquitin-specific Protease USP2a Using CHOP2 as the Reporter: K484 Substrate (AID 652173).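 Note: cleavage of internally quenched K48 di-ubiquitin substrate measured as rising fluorescence over time; potency is the fitted concentration of half-maximal effect; nearly all actives have a fitted effect of over 70% in size.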 The following applies: USP2 cleavage of DiUb K48 IQF substrate, fluorescence. The procedure, abridged: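 USP2 (dispensed at 5 nM) was pinned with compounds, then DiUb K48 internally quenched fluorescent substrate (dispensed at 100 nM) was added. The buffer was 20 mM Tris pH 8, 2 mM beta-mercaptoethanol and 0.05% CHAPS. Cleavage was read kinetically as rising fluorescence, Ex 525/Em 598.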

The target of experiment [10] is Rap guanine nucleotide exchange factor 4 (Homo sapiens) (UniProt Q8WZA2). In words: Confirmatory qHTS for antagonist of cAMP-regulated guanine nucleotide exchange factor 4 (EPAC2) (AID 1645885). Note: nearly all actives have a fitted effect of over 25% in size.
Experiment [11] can be described thus: Stat Signaling Pathway (AID 446; active = well fitted curve in either direction with a large enough effect, not every such curve was filed as active;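 note: ME-180 cervical cancer cells given 40 pM IL-6 alongside compound; SIE-controlled beta-lactamase reporter measured as 460/530 nm FRET emission ratio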). The procedure, abridged:
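ME-180 cells carrying a SIE-driven beta-lactamase reporter are stimulated with 40 pM IL-6 for 5 h at 37C in the presence of compound. The 460/530 nm FRET substrate ratio is read after 2.5 h at RT. Data are normalised to 300 pM IL-6 and to 125 nM JAK inhibitor controls.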

The target in experiment [12] is Glucocorticoid receptor (Homo sapiens) (UniProt P04150). In words: GR-GFP Redistribution (AID 450;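 active = compounds whose dose series gives a full or clear partial fitted curve of increased nuclear translocation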; note: potency is the fitted concentration of half-maximal effect). The settings on record: U2OS GR-GFP nuclear translocation, laser cytometry, 2 h.
Glucocorticoid receptor (Homo sapiens), sequence (P04150 whole entry, looked up): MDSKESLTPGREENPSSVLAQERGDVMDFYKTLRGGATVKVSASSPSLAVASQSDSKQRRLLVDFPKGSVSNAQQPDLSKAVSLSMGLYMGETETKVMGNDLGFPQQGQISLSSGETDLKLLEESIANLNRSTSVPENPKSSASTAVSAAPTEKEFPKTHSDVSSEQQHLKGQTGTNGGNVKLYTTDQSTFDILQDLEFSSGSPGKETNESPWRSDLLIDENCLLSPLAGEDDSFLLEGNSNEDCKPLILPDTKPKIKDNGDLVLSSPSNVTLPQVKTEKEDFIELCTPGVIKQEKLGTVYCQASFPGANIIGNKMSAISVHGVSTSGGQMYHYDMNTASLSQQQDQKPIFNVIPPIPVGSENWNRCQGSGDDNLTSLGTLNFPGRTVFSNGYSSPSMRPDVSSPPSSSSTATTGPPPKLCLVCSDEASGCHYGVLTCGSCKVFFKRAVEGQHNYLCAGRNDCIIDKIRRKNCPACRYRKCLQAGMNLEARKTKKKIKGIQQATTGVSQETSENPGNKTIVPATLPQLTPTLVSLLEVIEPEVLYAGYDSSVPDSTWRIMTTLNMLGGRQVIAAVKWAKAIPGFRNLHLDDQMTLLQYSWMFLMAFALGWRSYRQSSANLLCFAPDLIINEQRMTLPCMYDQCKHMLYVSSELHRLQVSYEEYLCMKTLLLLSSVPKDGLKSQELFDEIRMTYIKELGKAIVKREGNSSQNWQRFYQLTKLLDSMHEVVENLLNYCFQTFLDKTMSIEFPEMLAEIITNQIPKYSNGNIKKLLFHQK

Ubiquitin carboxyl-terminal hydrolase 2 (Homo sapiens), sequence (O75604 whole entry, looked up): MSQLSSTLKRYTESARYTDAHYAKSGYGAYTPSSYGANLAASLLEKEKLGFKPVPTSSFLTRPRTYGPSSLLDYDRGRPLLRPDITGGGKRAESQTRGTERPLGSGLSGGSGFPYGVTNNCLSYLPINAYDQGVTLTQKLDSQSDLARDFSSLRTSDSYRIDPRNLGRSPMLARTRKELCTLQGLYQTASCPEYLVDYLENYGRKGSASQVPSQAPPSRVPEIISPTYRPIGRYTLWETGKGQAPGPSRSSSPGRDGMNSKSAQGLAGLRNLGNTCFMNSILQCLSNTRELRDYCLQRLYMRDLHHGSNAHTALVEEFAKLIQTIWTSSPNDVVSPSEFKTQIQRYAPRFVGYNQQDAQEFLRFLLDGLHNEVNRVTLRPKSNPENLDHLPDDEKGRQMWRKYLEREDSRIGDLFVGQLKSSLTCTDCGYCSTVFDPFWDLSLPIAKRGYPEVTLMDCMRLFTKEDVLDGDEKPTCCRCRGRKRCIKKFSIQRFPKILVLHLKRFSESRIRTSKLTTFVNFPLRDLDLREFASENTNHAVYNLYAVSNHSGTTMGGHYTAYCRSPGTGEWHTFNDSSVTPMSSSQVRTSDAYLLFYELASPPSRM

Take `CCOC(=O)/C(C#N)=C\c1ccc(N2CCN(C/C=C/c3ccccc3)CC2)cc1`: the Potency is 20.6 µM (active) in experiment [1], 79.4 µM (active) in experiment [3], 100 µM (active) in experiment [4] and 70.8 µM (active) in experiment [6]. For the same compound, the Potency result in [2] and in experiment [5] was “inactive” each time.
For the compound `Cc1cccc(Cn2c(C)nc3c(N)c(C)c(C)cc32)c1`, the Potency result in [2], in experiment [3], in experiment [4] and in experiment [6] was “inactive” in each case.
`Cc1cc(NS(=O)(=O)c2ccc(Nc3nc(-c4ccc(C)c(C)c4)cs3)cc2)no1`: the call in experiment [7] and in [8] was inactive. The Potency in experiment [9] is 27.3 µM (active); in experiment [2], 75.7 µM (active). For the same compound, the Potency entry in [3], in experiment [4] and in experiment [5] was “inactive” in each case.
On to `COc1ccc(C2CC2/C(=N/O)c2ccccn2)cc1` (stereo unspecified), for which the Potency entry in experiment [2], in experiment [3], in experiment [4] and in [6] was “inactive” throughout.
Regarding `CSc1ccc(S(=O)(=O)NCC(=O)OCC(=O)N(C)Cc2ccccc2)cc1[N+](=O)[O-]`, the Potency result in experiment [2], in experiment [3] and in experiment [10] was “inactive” each time.
With `COCCCNC(=O)C(C#N)c1nc2ccccc2nc1N1CCN(Cc2ccccc2)CC1` (stereo unspecified), the result in [11] was inactive. The Potency is over 20.6 µM in experiment [12] and 75.7 µM (active) in experiment [2]. For the same compound, the Potency result in [3], in experiment [4], in [5] and in experiment [6] was “inactive” in each case.
